From PubChem BioAssay
PI4K2A inh – inhibitors of human PI4K2A; purified PI4K2A, ADP-Glo luminescence, 1 h; active compounds read low; activity change, negative = inhibition, % at 76.9 µM; 0.13% of 420,000 active; Q9BTU6; AID 1346378; in the data active = activity change below about -50%; inconclusive = mostly about -30% to -49%;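 note: -100% = wells without enzyme as full effect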
Target sequence (Q9BTU6 whole entry, looked up): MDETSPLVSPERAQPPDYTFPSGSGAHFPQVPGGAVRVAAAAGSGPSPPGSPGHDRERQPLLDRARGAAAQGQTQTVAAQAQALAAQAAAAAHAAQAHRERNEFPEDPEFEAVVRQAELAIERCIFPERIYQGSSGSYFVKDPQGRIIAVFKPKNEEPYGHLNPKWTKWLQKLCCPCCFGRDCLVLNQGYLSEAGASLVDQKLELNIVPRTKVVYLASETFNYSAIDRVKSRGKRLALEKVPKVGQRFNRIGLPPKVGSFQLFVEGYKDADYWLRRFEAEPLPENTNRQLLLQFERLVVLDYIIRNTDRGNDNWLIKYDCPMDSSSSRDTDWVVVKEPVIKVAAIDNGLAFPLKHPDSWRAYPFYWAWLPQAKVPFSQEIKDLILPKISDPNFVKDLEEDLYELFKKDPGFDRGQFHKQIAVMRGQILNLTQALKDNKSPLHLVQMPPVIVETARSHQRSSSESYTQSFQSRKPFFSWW
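Compounds are screened against recombinant PI4K2A using PI as substrate and ATP, the latter dispensed at 300 microM. Reactions run one hour at ambient temperature before ADP-Glo detection; full inhibition defined by wells lacking enzyme.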
TrxR1 substrate – rat thioredoxin reductase 1 substrate activity; O89049; purified TrxR1 substrate turnover, NADPH consumption readout; Potency, µM (highest dose often 114 µM), for inactives: at the highest dose activity change, negative = substrate turnover; 0.01% of 390,000 active; AID 588456; note: potency is the fitted concentration of half-maximal effect; nearly all actives have a fitted effect of over 50% in size
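Rat TrxR1, dispensed at 90 nM, was prereduced with 400 uM NADPH (final) for 5 min at ~22 deg C, then incubated with compound 15 min before 400 uM selenite. A first-read NADPH fluorescence drop versus no-compound background flagged substrates.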
TrxR1 inh – blocks rat thioredoxin reductase 1; recombinant rTrxR1, NADPH fluorescence consumption, selenite substrate; Potency, µM (series often up to 114 µM), for inactives: at the highest dose activity change, negative = inhibition, actives largely listed as inhibitors; AID 588453; O89049; 1% of 390,000 active; note: potency is the fitted concentration of half-maximal effect; nearly all actives have a fitted effect of over 65% in size
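Rat TrxR1 (90 nM in the dispensed reagent) was pre-reduced with 400 uM NADPH for 5 min at room temperature, then incubated with compound for 15 min. After 400 uM selenite was added, NADPH fluorescence (Ex 340/Em 450 nm) was followed for 8 min.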
LDHA inh – blocks human lactate dehydrogenase A; AID 1347041; P00338; 0.15% of 480,000 active; activity change, % (values are at about 110 or 230 µM); purified LDHA, NADH/diaphorase-resazurin fluorescence; active compounds read low; in the data active = activity change below about -30%; inconclusive = mostly about -25% to -30%;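 note: plate controls were DMSO wells for no effect and wells without enzyme for full effect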
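LDH5 2 nM; NADH 0.06 mM, pyruvate 0.2 mM; 200 mM Tris pH 7.4, EDTA, Tween-20; 5 min RT. Detection: diaphorase 0.133 mg/mL + resazurin 37 µM, fluorescence ex540/em590 at 0 and 20 min; normalized to enzyme-free and DMSO wells.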
Integrin act MD – integrin-mediated muscular dystrophy alleviation activation | alpha7betagal myoblasts, beta-gal FDG fluorescence, 48 h | Potency, µM (top dose mostly 38.3 µM), for inactives: at the top dose activation, hits mostly activators | 0.064% of 350,000 active;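 note: potency is the fitted concentration of half-maximal effect; 100% = response of the positive control SU9516; nearly all actives have a fitted effect of over 60% in size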
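alpha7betagal+/- myoblasts (passage 13, 250/well) treated 48 h at 37C with compounds at 1:260 dilution of DMSO stock. Lysed, then beta-galactosidase activity read as FDG fluorescence (ex 480/em 540) after 30 min, with pre-read for autofluorescence.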
GALK inh – inhibitors of human galactokinase | P51570 | Purified GALK, Kinase-Glo residual ATP luminescence | Potency, µM (doses to about 57.5 µM), without a hit: at the top dose activity change, negative = inhibition, most hits filed as inhibitors | 0.007% of 270,000 active; note: potency is the fitted concentration of half-maximal effect
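Quantitative HTS: GALK 5 nM, ATP 35 uM, galactose 100 uM, 1 h room temperature, then luciferase-based ATP detection.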
* hit, by the source's call; ? = inconclusive; . = not tested or not shown; ! = a repeat was not active; [ ] = dose if it differs, or a comment. Compounds with a hit are over-represented: about 1.1% of the library has one in this group of screens. Unless noted, calls come from the whole dose curve; as a rule, active = well fitted curve in the direction sought with a large enough effect; inconclusive = small, poorly fitted or top-dose-only effect, or another doubt; inactive = no such curve, though single readings can be large; an effect the other way counts as inactive or inconclusive. Unless noted, % is set by controls: 0 for no effect and ±100 for the full control effect.

SMILES	PI4K2A inh	TrxR1 substrate	TrxR1 inh	LDHA inh	Integrin act MD	GALK inh
COc1ccc(C(C)=O)c(OC(=O)c2cc(F)c(F)cc2Cl)c1	.	.	.	4	.	.
Cc1ccc(N2C(=O)CS(=O)(=O)CC2=O)cc1	5	8%[57.1 µM]	4.5µM*	-6	16%	-2%
Cc1ccc(S(=O)(=O)N2CCCCC2)cc1NC(=O)c1nn(C(C)C)c(=O)c2ccccc12	.	.	.	-1	.	.
COc1ccc(OC)c(NC(=O)c2nc(S(=O)(=O)Cc3ccc(F)cc3)ncc2Cl)c1	5	1%	0.71µM*	-13	.	.
Cc1ccc(C(C)Nc2ncccc2-c2nc(-c3cccc(C)c3)no2)cc1 (stereo unspecified)	.	.	.	-5	.	.
Cc1cc(F)ccc1S(=O)(=O)NCC(c1ccco1)S(=O)(=O)c1cccs1 (stereo unspecified)	3	6%[57.1 µM]	1.1µM*	6	.	.
O=[N+]([O-])c1ccc(/C=N\NS(=O)(=O)c2ccc(F)cc2)o1	3	-20%	32µM*	2	-23%	4%
CN(CC(=O)Nc1ccc(N2CCOCC2)cc1)Cc1c(O)ccc2ccccc12	-2	13%[57.1 µM]	4µM*	14	-36%	-3%
Cc1ccc2c(c1)CC1(CN2C)C(=O)OC(C)(C)OC1=O	1	2%	20µM*!	3	-26%[7.66 µM]	-2%
CCCCCC(=O)NNC1CC(=O)N(c2cccc(OCC)c2)C1=O (stereo unspecified)	6	6%[11.4 µM]	8%[11.4 µM]	-3	0%	4%
CCOC(=O)C1=C(COC(=O)/C=C/c2ccc(C)o2)NC(=O)NC1C (stereo unspecified)	-4	-11%	50µM*	-4	-18%	.
O=C(CSc1ncccn1)N1CCN(C(c2ccccc2)c2ccccc2)CC1	0	3%[0.457 µM]	11%	-56*	17%	3%
Cc1cc(C2=NNC(=Nc3ccccc3)SC2)c(C)n1CC1CCCO1 (stereo unspecified)	.	.	.	-36*	.	.
Cc1ccc2cc(CCl)c(Cl)nc2c1	-2	0%	45µM*	-1	-12%	5%
CC(/C=C/c1ccco1)=N/NC(=O)c1ccccc1Cl	-6	12%[57.1 µM]	16µM*	3	-16%	2%
c1cc2c3c(cccc3c1)/C(=N/OCC1CO1)C2 (stereo unspecified)	.	.	.	-31*	.	.
CCC(=O)N1CCc2cc(S(=O)(=O)NC(CC(C)C)C(=O)NCc3ccc(F)cc3)ccc21 (stereo unspecified)	-2	-1%	9%	-17	.	.
Cc1oc(=O)c(NC(=O)c2ccccc2)cc1C(=O)c1ccccc1	10	-8%	40µM*	-1	-65%	4%
O=C(O)c1ccc2c(c1)[C@@H]1C=CC[C@@H]1[C@H](c1ccccn1)N2	-26	-5%	4µM*	42	-4%	.
CC(=O)Nc1ccc2oc(-c3ccc(C)cc3)cc(=O)c2c1	.	.	.	-14	.	.
c1ccc(OCc2nn3c(-c4ccco4)nnc3s2)cc1	-4	1%	56µM*	-8	-13%[7.66 µM]	2%
CCOC(=O)C1=C(C)N(c2ccccc2)C(=O)/C1=C\c1ccco1	2	-12%	?	-10	-33%	2%
CC(C)c1nc(N(C)CCO)c(C#N)c2c1CCCC2	.	.	.	10	.	.
Cc1ccc(-c2[nH]c3ccccc3c2C(C[N+](=O)[O-])c2ccco2)cc1 (stereo unspecified)	-3	-3%	?	4	-17%	-2%
COc1ccc(C(C)=O)cc1COc1ccc2ccc(=O)oc2c1	.	.	.	-2	.	.
SMILES	PI4K2A inh	TrxR1 substrate	TrxR1 inh	LDHA inh	Integrin act MD	GALK inh
Cc1cc(N2C(=O)C=CC2=O)c([N+](=O)[O-])cc1C	-4	10%	2.8µM*	3	-69%	0%
Cc1[nH]c2ccccc2c1C(=O)C(=O)NCC1CCN(C)CC1	.	.	.	-2	.	.
CC1=C/C(=C/N(C)C)C(=O)O1	3	-5%	-28%	1	-24%	1%
COc1ccc(OC)c([C@@H]2Nc3ccc(C(=O)O)cc3[C@@H]3C=CC[C@@H]32)c1	-1	5%[57.1 µM]	1%[57.1 µM]	12	.	.
CC/C=C1/N=C2C(=O)N(C)C(=O)N=C2N(C)N1	.	-20%	-20%	10	.	.
O=C(c1cc(-c2ccco2)nc2ccccc12)N1CCCC1	.	.	.	3	.	.
CC(C)C(=O)Nc1ccc(C(=O)CSc2nnc(C3CC3)n2Cc2ccccc2)cc1	.	.	.	-13	.	.
CSc1ccccc1C(=O)Nc1ccccc1Sc1ccccc1	.	.	.	0	.	.
COc1ccc(NC(=O)CCS(=O)(=O)c2nc(-c3cccs3)cc(C(F)(F)F)n2)cc1OC	0	-5%[2.29 µM]	25µM*	9	.	.
Cc1ccc(NC(=O)c2nc(S(=O)(=O)Cc3ccccc3C)ncc2Cl)cc1C	10	1%	32µM*	-2	-40%	3%
COCc1cccc(C(=O)NCc2ccc(C(=O)O)cc2)c1	.	.	.	-2	.	.
C=C1C(=O)OC2C1CCC(C)=C1C(=O)C3OC3(C)C12 (stereo unspecified)	-21	7%	8.9µM*	0	-49%	.
O=C(c1cc(-c2ccco2)nc2ccccc12)N1CCN(Cc2ccccc2)CC1	-7	109%	40µM*	-14	14%	.
Cc1ccc(/C=C(/C#N)c2nc3ccccc3[nH]2)o1	.	.	.	13	.	.
O=C(Cn1cccc1C(=O)c1ccccc1)NCCCc1ccccc1	-3	-10%	1%	-5	4µM*	-3%
COC(=O)C1=C(C)NC(=O)/C1=C\N(C)C	-3	0%[57.1 µM]	16µM*	-6	-2%	1%
CS(=O)(=O)c1ccc(OCCOc2ccc(F)cc2)cc1	.	.	.	5	.	.
O=C(OCCOc1ccccc1F)c1ccc2nccnc2c1	.	.	.	8	.	.
CCOc1ccc2[nH]c(=O)c(C(c3nnnn3Cc3ccco3)N3CCC(C)CC3)cc2c1 (stereo unspecified)	2	18%	?	2	15%	0%
Cc1ccc(S(=O)(=O)N2CCN(c3nc(CN4CCCC4)nc4sc(C)c(C)c34)CC2)cc1	2	1%	3%	-6	-50%	.
O=[N+]([O-])c1cc(Br)c(Nc2ccccc2)c([N+](=O)[O-])c1	17	-1%	11µM*	-4	-68%	.
COc1ccccc1NC(CC(=O)c1ccccc1)C(=O)OCC(=O)c1ccc(Br)cc1 (stereo unspecified)	8	-6%	71µM*	-11	-17%	.
CCOc1ccccc1NC(=O)CSc1ccc(-c2ccco2)nn1	-6	-3%	35µM*	0	?	-3%
Nc1nccnc1C(=O)NCc1ccco1	.	.	.	1	.	.
